Assay outcomes from PubChem.
MITF primary: MITF inhibitors, primary screen, biochemical, AlphaScreen, human; Microphthalmia-associated transcription factor (Homo sapiens), O75030; AlphaScreen MITF homodimerization, bead proximity signal; inhibition, % at 2.6 µM; 0.91% of 650,000 active; AID 1259374, 2018; in the data active = inhibition above about 50%
GPR151 activ: activators of human GPR151, primary screen, cell-based, PathHunter beta-arrestin, luminescence; activation, % at 11.2 µM; G-protein coupled receptor 151 (Homo sapiens), Q8TDV0; AID 1508602, 2020; PathHunter beta-arrestin GPR151 cells; 1% of 650,000 active; in the data active = activation above about 4.9%
Target sequence (Q8TDV0 whole entry, looked up): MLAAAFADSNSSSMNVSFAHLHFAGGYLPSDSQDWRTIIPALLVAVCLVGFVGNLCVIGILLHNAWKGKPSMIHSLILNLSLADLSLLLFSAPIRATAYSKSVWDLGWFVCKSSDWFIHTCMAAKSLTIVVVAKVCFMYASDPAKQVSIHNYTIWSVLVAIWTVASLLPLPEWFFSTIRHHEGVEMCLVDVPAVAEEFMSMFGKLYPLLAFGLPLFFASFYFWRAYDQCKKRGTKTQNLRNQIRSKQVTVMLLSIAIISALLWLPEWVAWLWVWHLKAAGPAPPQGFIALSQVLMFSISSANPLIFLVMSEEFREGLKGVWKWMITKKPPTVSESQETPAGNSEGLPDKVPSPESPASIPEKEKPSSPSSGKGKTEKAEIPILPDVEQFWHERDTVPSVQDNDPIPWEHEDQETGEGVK
TEAD-YAP inh: TEAD-YAP interaction inhibition, primary screen, TEAD-YAP interaction inhibitor project, luminescence, HEK-TIYL cells; TEAD-Gal4/YAP UAS-luciferase luminescence; inhibition, % at 9.12 µM; 1.4% of 640,000 active; AID 1259422, 2018; in the data active = inhibition above about 32%
FBW7 activator: FBW7 E3 ligase activators, primary screen, biochemical, AlphaScreen, human; AlphaScreen FBW7–phospho-cyclin E peptide binding, activator screen; normalized activity (activation), % at 26.1 µM; 0.13% of 650,000 active; AID 1259310, 2017; in the data active = normalized activity above about 1.9%;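 note: purified mutant Fbw7 with reduced substrate affinity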
GPR151 confirm: GPR151 activators, triplicate retest, confirmation, cell-based, PathHunter beta-arrestin, luminescence | activation, % at 11.2 µM | shares compounds with GPR151 activ | 6,700 tested, under 10 active | GPR151 PathHunter beta-arrestin cells, 90 min; % of EA-reagent control over plate median;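 active = mean percent activation across replicates above the confirmation screen cutoff of 4.91%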
GPR119 counter: GPR119 activators in beta-arrestin cells, counter-screen for GPR151 activator project, cell-based, PathHunter beta-arrestin, luminescence, triplicate; 90 min; 0 = compound-well median, 100 = enzyme-acceptor control; shares compounds with GPR151 activ; AID 1508611, 2020; 0.3% of 6,700 active; activation, % at 11.2 µM;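 active = mean percent activation in the counterscreen above 29.09%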;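 note: counterscreen on off-target GPR119 to flag nonselective hits from the GPR151 activator screen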
Large screens that a line does not name were inactive (follow-up assays come after a bar, where shown). A selection: hits, their analogues and other compounds. The true share with any hit is near 3.5%.

Cc1ccn2c(-c3csc(Nc4ccc(S(N)(=O)=O)cc4)n3)c(C)nc2c1	none
CSc1nc(C(=O)N2CCc3nnc(CNC(=O)c4cccc(F)c4)n3CC2)cs1	GPR151 activ 5.2 | GPR151 confirm inactive | GPR119 counter inactive
Cc1cc2c(=O)n(Cc3ccco3)c(SCC(=O)Nc3ccccc3Cl)nc2s1	none
CCOC(=O)c1c(NC(=O)c2cc(=O)c3ccccc3o2)sc2c1CCN(C(C)=O)C2	GPR151 activ 6.0 | GPR151 confirm inactive | GPR119 counter inactive
CCN1CCN(Cc2ccc(OC)c3ccccc23)CC1	none
CC1Cc2ccccc2N1C(=O)CSc1nnc(-c2cccs2)n1C (configuration not stated)	none
COC(=O)CN1C(=O)S/C(=C/c2ccc(OCC(=O)O)cc2)C1=O	GPR151 activ 9.8 | GPR151 confirm inactive | GPR119 counter inactive
O=C(/C=C/c1ccccc1Cl)NCc1ccco1	none
COc1ccc(CCNC(=O)NCC2CC(=O)N(c3ccccc3)C2)cc1 (configuration not stated)	none
COC(=O)c1ccc(NC(=O)c2ccc(C(=O)Nc3ccc(C(=O)OC)cc3)nc2)cc1	none
CCOc1cc(/C=C2/C(=O)ON=C2C)ccc1O	none
Cn1c(=O)cc(N2CCCCC2)n(Cc2cccc(C(F)(F)F)c2)c1=O	none
COCCn1c(=S)[nH]c2cc(C(=O)NCc3ccc(F)cc3)ccc2c1=O	none
COc1ccc(NC(=O)CCCCCN2C(=O)c3cccc([N+](=O)[O-])c3C2=O)c(OC)c1	GPR151 activ 7.9 | GPR151 confirm inactive | GPR119 counter inactive
COc1ccc(-c2cc(C(F)(F)F)n3nc(C(=O)N4CCN(c5cccc(Cl)c5)CC4)cc3n2)cc1	none
Cc1ccc2c(c1)cc(CN(Cc1ccco1)S(=O)(=O)c1ccccc1)c1nnnn12	GPR151 activ 6.7 | GPR151 confirm inactive | GPR119 counter inactive
O=C(Nc1ccccc1)N1CCC(CO)(CCc2ccccc2)CC1	GPR151 activ 9.9 | GPR151 confirm inactive | GPR119 counter inactive
COc1cc(Nc2nc(-c3ccc(C(N)=O)cc3)nc3c2ncn3-c2ccccc2)cc(OC)c1OC	none
CNC(=O)CCC(=O)N1CCOc2ccc(Cl)cc21	GPR151 activ 7.2 | GPR151 confirm inactive | GPR119 counter inactive
CCc1ccccc1N(CC(=O)NC1CC2CCC1C2)S(C)(=O)=O (configuration not stated)	GPR151 activ 5.6 | GPR151 confirm inactive | GPR119 counter inactive
O=C(CCC(=O)Nc1ccc(I)cc1)N/N=C/c1ccc(F)cc1	GPR151 activ 6.6 | GPR151 confirm inactive | GPR119 counter inactive
FC(F)(F)c1ccc(Nc2nc(Nc3ccc(N4CCOCC4)cc3)c3ncn(-c4ccsc4)c3n2)cc1	none
Cc1nc(CCNC(=O)CC2C(=O)NCCN2Cc2cccc3ccccc23)sc1C (configuration not stated)	GPR151 activ 5.5 | GPR151 confirm inactive | GPR119 counter inactive
O=C(CCl)Nc1ccc(CN2CCCCC2)cc1	none
COc1cccc(CN2CCN(C(=O)c3sc(C)nc3C)[C@@H](C)C2)c1	none
COc1ccc(-n2c(=S)[nH]c3cc(C(=O)Nc4cccc(Cl)c4)ccc3c2=O)cc1	none
O=C(NCc1nc(-c2ccncc2)n[nH]1)C(c1ccccc1)C1CCCCC1 (configuration not stated)	GPR151 activ 7.1 | GPR151 confirm inactive | GPR119 counter inactive
COCC(=O)N1CCCc2ccc(NS(=O)(=O)c3cc(C)ccc3C)cc21	GPR151 activ 6.8 | GPR151 confirm inactive | GPR119 counter inactive
O=C(Nc1ccc2c3c(cccc13)CC2)c1ccc(-c2ccc(Cl)cc2)o1	GPR151 activ 5.1 | GPR151 confirm inactive | GPR119 counter inactive
O=C1N[C@H](CO)C(=O)N2CCN(C(=O)c3cc(F)c(F)cc3F)C[C@H]12	none
O=C(NNS(=O)(=O)c1ccc(Br)cc1)c1ccccc1	GPR151 activ 5.4 | GPR151 confirm inactive | GPR119 counter inactive
CC(C)N1CCC(=NNC(=O)c2ccc(C(C)(C)C)cc2)CC1	GPR151 activ 6.7 | GPR151 confirm inactive | GPR119 counter inactive
CC(=O)C(C)Sc1nc2c(c(=O)[nH]c(=O)n2C)n1Cc1cccc(C)c1 (configuration not stated)	none
COc1cccc(CC2(C3CCN(Cc4ccccc4F)CC3)NC(=O)N(C)C2=O)c1 (configuration not stated)	GPR151 activ 5.0 | GPR151 confirm inactive | GPR119 counter inactive
